# Source: PMC7862700, “An all-to-all approach to the identification of sequence-specific readers for epigenetic DNA modifications on cytosine”
# How the values were obtained:
# Experiment in all cases: DAPPL (digital affinity profiling via proximity ligation, sequencing); 10 mM Tris-HCl pH 7.5, 50 mM NaCl, 1 mM DTT, 4% glycerol, room temperature, 30 min; GST-TFs on glutathione beads, 16-mer random dsDNA library, 0.1% formaldehyde crosslink after washing; high values mean tight binding
# FLI1 = molecular target: T1, FLI1 (Homo sapiens, UniProt Q01543 1-452); details: protein: recombinant; tags: N-terminal GST; dsDNA, one strand shown
# T1 sequence: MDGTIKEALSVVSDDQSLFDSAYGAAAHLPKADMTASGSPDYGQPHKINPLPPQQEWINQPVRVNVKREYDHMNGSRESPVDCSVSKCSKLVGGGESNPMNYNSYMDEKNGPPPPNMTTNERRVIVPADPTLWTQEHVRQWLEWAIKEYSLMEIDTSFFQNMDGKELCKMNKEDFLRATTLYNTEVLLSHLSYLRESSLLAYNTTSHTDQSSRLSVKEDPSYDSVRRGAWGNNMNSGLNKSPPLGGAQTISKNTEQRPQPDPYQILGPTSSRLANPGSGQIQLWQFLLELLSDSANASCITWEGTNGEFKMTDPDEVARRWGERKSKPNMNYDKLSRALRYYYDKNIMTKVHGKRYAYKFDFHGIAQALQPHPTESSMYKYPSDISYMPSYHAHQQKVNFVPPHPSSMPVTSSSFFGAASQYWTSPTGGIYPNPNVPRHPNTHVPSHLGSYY
# In short: (§1)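 A tag-only sample was pooled with DNA-barcoded human transcription factors that had been expressed in yeast as GST fusions and captured on glutathione beads. The pools were incubated for 30 min at room temperature with 200 nmole of a random double-stranded 16-mer DNA library in Tris/NaCl/DTT/glycerol buffer, then washed, crosslinked with 0.1% formaldehyde, proximity-ligated (BsaI/T4 ligase, 1 h, 37 °C), PCR-amplified and sequenced on an Illumina NextSeq500. Binding signal is each hexamer's read frequency for a factor divided by its frequency for the tag-only sample.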
# ELK1 = molecular target: T2, ELK1 (Homo sapiens, UniProt P19419 1-428); details: protein: recombinant; tags: N-terminal GST; dsDNA, one strand shown
# T2 sequence: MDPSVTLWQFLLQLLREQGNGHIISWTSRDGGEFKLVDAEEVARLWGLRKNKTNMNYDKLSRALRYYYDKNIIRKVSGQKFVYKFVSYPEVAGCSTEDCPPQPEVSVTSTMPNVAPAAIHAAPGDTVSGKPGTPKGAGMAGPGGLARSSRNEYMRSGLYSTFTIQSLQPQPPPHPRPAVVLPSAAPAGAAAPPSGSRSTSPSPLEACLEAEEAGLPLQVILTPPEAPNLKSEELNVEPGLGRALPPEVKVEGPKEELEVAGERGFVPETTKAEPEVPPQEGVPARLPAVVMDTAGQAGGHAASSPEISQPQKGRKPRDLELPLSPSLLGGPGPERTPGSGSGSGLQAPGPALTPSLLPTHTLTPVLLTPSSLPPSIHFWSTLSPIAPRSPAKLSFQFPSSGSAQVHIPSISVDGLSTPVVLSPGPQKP
# In short: as §1
# GABPA = molecular target: T3, GABPA (Homo sapiens, UniProt Q06546 1-454); details: protein: recombinant; tags: N-terminal GST; dsDNA, one strand shown
# T3 sequence: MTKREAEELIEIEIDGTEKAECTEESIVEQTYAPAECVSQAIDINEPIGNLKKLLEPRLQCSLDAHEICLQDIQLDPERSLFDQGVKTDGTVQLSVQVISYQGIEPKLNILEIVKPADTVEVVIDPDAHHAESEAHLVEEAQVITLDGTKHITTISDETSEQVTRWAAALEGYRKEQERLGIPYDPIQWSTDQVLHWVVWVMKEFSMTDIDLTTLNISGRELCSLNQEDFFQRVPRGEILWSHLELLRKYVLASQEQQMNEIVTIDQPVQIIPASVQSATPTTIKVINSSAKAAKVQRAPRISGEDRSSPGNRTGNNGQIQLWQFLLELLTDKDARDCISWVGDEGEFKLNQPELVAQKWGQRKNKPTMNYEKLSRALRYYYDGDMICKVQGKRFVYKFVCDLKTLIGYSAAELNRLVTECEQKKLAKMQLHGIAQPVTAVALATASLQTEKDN
# In short: as §1
# ERG = molecular target: T4, ERG (Homo sapiens, UniProt P11308 1-479); details: protein: recombinant; tags: N-terminal GST; dsDNA, one strand shown
# T4 sequence: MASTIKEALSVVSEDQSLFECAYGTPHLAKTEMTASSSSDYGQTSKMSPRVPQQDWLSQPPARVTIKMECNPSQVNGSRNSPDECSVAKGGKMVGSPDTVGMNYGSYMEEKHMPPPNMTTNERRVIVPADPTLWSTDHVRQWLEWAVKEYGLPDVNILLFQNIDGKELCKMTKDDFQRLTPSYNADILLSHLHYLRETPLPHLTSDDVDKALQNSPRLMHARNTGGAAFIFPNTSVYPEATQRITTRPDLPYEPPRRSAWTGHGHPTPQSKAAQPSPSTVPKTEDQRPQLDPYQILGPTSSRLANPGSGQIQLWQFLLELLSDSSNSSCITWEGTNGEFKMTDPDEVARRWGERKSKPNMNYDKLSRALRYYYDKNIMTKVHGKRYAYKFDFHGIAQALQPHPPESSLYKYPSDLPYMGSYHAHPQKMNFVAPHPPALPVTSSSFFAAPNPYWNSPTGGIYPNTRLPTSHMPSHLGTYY
# In short: as §1
# ELF1 = ELF1 (Homo sapiens, UniProt P32519 1-619); details: protein: recombinant; tags: N-terminal GST; dsDNA, one strand shown
# ELF1, sequence (P32519 whole entry): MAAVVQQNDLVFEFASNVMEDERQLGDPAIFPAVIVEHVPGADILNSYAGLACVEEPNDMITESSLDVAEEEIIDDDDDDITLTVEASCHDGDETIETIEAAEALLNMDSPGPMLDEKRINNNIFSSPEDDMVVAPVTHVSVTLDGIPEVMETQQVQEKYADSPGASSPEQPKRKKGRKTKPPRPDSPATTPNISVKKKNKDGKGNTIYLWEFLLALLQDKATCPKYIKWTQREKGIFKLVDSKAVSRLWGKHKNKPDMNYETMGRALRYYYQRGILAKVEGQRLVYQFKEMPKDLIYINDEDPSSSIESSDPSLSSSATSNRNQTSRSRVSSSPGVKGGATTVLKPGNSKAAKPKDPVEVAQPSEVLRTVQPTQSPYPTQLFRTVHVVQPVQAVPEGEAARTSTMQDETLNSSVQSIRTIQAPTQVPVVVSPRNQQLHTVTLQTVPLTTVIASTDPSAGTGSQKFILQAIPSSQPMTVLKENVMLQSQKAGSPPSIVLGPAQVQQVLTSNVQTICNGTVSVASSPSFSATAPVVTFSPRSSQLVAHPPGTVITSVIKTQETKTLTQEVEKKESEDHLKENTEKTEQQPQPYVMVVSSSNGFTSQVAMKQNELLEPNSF
# In short: as §1
# EHF = molecular target: T5, EHF (Homo sapiens, UniProt Q9NZC4 1-300); details: protein: recombinant; tags: N-terminal GST; dsDNA, one strand shown
# T5 sequence: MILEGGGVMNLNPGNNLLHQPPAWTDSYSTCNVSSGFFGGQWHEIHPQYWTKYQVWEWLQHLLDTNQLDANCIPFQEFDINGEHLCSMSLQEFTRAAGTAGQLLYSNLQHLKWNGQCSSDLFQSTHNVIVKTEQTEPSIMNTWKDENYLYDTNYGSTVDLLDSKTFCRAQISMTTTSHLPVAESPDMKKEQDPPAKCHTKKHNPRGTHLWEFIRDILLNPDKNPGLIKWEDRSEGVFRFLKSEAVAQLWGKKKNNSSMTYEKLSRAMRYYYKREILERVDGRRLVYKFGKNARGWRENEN
# In short: as §1
# SPI1 = SPI1 (Homo sapiens, UniProt P17947 1-270); details: protein: recombinant; tags: N-terminal GST; dsDNA, one strand shown
# In short: as §1
# SPIB = SPIB (Homo sapiens, UniProt Q01892 1-262); details: protein: recombinant; tags: N-terminal GST; dsDNA, one strand shown
# SPIB, sequence (Q01892 whole entry): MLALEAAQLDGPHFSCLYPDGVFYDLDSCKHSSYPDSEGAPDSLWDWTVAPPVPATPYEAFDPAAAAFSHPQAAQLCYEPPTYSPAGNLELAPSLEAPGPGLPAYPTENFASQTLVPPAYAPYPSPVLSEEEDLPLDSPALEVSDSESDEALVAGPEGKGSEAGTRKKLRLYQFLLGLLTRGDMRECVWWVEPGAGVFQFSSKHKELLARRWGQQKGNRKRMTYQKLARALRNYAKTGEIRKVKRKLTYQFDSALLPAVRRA
# In short: as §1
# ELK3 = molecular target: T6, ELK3 (Homo sapiens, UniProt P41970 1-407); details: protein: recombinant; tags: N-terminal GST; dsDNA, one strand shown
# T6 sequence: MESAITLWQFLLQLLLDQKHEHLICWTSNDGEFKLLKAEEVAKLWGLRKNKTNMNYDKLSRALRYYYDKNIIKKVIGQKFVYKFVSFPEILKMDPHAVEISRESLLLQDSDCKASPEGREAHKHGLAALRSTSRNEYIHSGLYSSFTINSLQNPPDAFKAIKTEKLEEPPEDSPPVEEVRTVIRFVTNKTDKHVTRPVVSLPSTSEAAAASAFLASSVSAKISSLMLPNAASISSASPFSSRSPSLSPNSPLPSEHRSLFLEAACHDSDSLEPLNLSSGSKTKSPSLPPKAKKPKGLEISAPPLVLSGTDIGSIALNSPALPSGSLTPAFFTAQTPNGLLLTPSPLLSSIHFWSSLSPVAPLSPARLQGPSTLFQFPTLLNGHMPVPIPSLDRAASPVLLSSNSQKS
# In short: as §1
# FEV = molecular target: T7, FEV (Homo sapiens, UniProt Q99581 1-238); details: protein: recombinant; tags: N-terminal GST; dsDNA, one strand shown
# T7 sequence: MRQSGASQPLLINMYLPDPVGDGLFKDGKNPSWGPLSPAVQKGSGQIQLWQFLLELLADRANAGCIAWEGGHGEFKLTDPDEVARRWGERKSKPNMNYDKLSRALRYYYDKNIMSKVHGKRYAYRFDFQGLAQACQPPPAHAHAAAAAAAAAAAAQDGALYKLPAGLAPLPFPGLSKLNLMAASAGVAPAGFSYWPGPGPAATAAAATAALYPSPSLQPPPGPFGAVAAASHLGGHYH
# In short: as §1
# ETV5 = ETV5 (Homo sapiens, UniProt P41161 1-510); details: protein: recombinant; tags: N-terminal GST; dsDNA, one strand shown
# ETV5, sequence (P41161 whole entry): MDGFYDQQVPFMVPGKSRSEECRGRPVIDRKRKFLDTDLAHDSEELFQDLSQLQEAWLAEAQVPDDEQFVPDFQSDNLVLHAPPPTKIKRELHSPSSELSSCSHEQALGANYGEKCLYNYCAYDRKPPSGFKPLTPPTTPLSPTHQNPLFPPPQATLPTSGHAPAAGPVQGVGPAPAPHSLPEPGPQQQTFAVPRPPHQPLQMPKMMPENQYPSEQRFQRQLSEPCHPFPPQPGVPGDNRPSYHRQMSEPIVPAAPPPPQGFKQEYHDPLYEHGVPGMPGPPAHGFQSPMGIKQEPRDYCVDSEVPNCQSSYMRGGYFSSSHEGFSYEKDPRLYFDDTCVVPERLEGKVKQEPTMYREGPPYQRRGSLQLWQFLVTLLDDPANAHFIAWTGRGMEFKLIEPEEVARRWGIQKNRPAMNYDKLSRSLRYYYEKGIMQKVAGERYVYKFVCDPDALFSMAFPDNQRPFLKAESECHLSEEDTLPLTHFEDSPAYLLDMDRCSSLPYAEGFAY
# In short: as §1
# HSF1 = HSF1 (Homo sapiens, UniProt Q00613 1-529); details: protein: recombinant; tags: N-terminal GST; chain copies: 3; dsDNA, one strand shown
# HSF1, sequence (Q00613 whole entry): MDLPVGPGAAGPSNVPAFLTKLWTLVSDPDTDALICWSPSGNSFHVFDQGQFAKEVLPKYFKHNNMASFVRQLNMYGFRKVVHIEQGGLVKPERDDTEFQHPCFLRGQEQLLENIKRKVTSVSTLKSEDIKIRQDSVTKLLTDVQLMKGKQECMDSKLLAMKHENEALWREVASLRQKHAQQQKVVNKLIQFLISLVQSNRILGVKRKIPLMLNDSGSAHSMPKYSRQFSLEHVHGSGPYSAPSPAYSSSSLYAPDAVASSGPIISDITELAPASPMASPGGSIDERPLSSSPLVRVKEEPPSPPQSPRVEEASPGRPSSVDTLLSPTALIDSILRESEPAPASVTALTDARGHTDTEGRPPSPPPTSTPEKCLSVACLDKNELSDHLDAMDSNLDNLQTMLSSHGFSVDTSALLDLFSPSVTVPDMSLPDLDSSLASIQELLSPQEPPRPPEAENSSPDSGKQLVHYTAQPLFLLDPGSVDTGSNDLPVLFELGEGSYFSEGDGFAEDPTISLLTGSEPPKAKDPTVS
# In short: as §1
# SPIC = molecular target: T8, SPIC (Homo sapiens, UniProt Q8N5J4 1-248); details: protein: recombinant; tags: N-terminal GST; dsDNA, one strand shown
# T8 sequence: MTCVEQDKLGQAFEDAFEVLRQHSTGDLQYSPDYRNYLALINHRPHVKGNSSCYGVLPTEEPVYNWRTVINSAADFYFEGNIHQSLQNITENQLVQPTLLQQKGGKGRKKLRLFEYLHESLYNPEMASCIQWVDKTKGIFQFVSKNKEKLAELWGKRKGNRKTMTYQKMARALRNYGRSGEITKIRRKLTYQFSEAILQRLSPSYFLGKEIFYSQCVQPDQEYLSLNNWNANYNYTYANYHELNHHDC
# In short: as §1
# ELF4 = ELF4 (Homo sapiens, UniProt Q99607 1-663); details: protein: recombinant; tags: N-terminal GST; dsDNA, one strand shown
# ELF4, sequence (Q99607 whole entry): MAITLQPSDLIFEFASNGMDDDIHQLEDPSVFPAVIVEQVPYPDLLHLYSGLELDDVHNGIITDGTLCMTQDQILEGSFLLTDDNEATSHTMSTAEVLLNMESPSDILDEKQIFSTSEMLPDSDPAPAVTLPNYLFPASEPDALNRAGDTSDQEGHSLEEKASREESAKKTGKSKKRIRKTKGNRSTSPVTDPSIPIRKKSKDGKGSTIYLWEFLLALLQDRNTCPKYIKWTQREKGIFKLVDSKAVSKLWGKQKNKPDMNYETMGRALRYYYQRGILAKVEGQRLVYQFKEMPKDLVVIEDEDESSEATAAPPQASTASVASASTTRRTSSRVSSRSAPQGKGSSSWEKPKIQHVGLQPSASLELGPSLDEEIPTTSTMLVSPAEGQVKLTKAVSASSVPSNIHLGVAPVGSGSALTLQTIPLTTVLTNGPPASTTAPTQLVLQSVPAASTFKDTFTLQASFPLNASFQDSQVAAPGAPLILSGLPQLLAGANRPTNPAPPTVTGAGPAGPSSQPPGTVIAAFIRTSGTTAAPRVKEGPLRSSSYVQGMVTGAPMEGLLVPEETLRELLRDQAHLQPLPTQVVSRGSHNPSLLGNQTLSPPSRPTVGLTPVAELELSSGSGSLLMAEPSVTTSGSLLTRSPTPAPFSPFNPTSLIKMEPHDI
# In short: as §1
# ELK4 = molecular target: T9, ELK4 (Homo sapiens, UniProt P28324-2 1-405); details: protein: recombinant; tags: N-terminal GST; dsDNA, one strand shown
# T9 sequence: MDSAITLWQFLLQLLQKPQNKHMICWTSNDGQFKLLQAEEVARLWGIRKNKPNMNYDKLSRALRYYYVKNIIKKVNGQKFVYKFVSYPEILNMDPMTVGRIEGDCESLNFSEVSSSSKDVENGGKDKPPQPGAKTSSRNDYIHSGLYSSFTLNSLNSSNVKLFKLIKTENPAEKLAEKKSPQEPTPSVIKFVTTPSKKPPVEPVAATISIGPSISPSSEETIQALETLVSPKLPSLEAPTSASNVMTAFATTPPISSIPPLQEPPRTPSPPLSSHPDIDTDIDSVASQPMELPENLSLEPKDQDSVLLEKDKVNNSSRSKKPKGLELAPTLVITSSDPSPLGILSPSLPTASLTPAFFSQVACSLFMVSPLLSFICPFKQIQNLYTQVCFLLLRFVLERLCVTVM
# In short: as §1
# ETV2 = molecular target: T10, ETV2 (Homo sapiens, UniProt O00321 1-342); details: protein: recombinant; tags: N-terminal GST; dsDNA, one strand shown
# T10 sequence: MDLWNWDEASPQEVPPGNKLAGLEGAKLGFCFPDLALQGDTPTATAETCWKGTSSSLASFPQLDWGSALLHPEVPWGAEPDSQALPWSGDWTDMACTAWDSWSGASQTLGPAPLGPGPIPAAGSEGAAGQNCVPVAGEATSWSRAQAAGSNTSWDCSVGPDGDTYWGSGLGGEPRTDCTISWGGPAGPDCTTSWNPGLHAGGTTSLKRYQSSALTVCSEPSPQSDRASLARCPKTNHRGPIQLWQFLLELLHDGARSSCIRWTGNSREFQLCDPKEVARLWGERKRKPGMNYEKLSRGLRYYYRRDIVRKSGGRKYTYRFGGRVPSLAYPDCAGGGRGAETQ
# In short: as §1
# ELF3 = molecular target: T11, ELF3 (Homo sapiens, UniProt P78545 1-371); details: protein: recombinant; tags: N-terminal GST; dsDNA, one strand shown
# T11 sequence: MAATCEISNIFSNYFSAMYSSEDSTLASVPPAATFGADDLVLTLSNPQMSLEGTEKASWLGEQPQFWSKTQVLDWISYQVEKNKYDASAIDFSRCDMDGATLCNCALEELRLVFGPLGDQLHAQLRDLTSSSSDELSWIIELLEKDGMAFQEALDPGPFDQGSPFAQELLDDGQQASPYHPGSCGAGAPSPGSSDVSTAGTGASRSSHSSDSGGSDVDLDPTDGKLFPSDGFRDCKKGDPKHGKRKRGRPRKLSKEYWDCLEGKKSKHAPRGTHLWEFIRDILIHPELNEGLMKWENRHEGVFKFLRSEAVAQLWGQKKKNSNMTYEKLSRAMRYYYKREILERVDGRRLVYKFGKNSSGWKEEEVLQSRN
# In short: as §1
# CRX = CRX (Homo sapiens, UniProt O43186 1-299); details: protein: recombinant; tags: N-terminal GST; dsDNA, one strand shown
# CRX, sequence (O43186 whole entry): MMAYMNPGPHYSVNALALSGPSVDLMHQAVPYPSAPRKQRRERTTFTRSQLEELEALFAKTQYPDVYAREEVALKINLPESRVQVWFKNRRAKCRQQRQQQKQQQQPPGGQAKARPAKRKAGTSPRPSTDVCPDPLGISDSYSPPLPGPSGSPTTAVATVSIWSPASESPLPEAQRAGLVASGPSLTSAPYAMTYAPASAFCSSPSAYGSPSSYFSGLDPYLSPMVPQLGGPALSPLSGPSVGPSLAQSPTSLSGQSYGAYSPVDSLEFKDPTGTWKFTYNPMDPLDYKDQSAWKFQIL
# In short: as §1
# ETV1 = ETV1 (Homo sapiens, UniProt P50549 1-477); details: protein: recombinant; tags: N-terminal GST; dsDNA, one strand shown
# ETV1, sequence (P50549 whole entry): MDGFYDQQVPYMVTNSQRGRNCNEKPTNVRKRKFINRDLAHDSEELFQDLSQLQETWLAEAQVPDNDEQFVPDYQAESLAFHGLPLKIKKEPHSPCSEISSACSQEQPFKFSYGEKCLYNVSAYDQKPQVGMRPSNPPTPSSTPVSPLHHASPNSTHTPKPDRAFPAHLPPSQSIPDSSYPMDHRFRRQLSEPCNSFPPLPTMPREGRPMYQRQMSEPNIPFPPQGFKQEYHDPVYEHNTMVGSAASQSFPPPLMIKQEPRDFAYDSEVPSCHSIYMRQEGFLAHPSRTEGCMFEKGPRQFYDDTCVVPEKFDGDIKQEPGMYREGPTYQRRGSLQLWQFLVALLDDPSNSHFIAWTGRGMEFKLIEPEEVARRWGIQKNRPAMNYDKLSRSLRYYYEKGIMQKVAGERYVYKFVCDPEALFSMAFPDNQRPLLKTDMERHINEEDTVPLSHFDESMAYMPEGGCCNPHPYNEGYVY
# In short: as §1
sequence,measurement,setting,value
CTTAGG,binding signal,FLI1,"1.1 fold enrichment (6-mer frequency, TF over GST control)"
same,binding signal,ELK1,"1.12 fold enrichment (6-mer frequency, TF over GST control)"
same,binding signal,GABPA,"1.15 fold enrichment (6-mer frequency, TF over GST control)"
same,binding signal,ERG,"1.19 fold enrichment (6-mer frequency, TF over GST control)"
same,binding signal,ELF1,"1.17 fold enrichment (6-mer frequency, TF over GST control)"
same,binding signal,EHF,"1.14 fold enrichment (6-mer frequency, TF over GST control)"
same,binding signal,SPI1,"1.09 fold enrichment (6-mer frequency, TF over GST control)"
same,binding signal,SPIB,"1.08 fold enrichment (6-mer frequency, TF over GST control)"
same,binding signal,ELK3,"1.05 fold enrichment (6-mer frequency, TF over GST control)"
same,binding signal,FEV,"1.11 fold enrichment (6-mer frequency, TF over GST control)"
same,binding signal,ETV5,"1.15 fold enrichment (6-mer frequency, TF over GST control)"
same,binding signal,HSF1,"1.29 fold enrichment (6-mer frequency, TF over GST control)"
same,binding signal,SPIC,"1.3 fold enrichment (6-mer frequency, TF over GST control)"
same,binding signal,ELF4,"1.16 fold enrichment (6-mer frequency, TF over GST control)"
same,binding signal,ELK4,"1.04 fold enrichment (6-mer frequency, TF over GST control)"
same,binding signal,ETV2,"1.23 fold enrichment (6-mer frequency, TF over GST control)"
same,binding signal,ELF3,"1.49 fold enrichment (6-mer frequency, TF over GST control)"
same,binding signal,CRX,"1.8 fold enrichment (6-mer frequency, TF over GST control)"
same,binding signal,ETV1,"1.19 fold enrichment (6-mer frequency, TF over GST control)"
